# Cruzain inh noDet = inhibitors of Trypanosoma cruzi cruzain without detergent | Potency, µM, for inactives: max response, negative = inhibition, most hits filed as inhibitors | purified cruzain, Z-FR-AMC fluorescence, no detergent | hit rate 2.3% among 200,000 | AID 1476;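 further: plate controls were enzyme without inhibitor for no effect and buffer without enzyme for full effect; nearly all actives have a fitted effect of over 40% in size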
# Target sequence (P25779 123-467 limits assumed): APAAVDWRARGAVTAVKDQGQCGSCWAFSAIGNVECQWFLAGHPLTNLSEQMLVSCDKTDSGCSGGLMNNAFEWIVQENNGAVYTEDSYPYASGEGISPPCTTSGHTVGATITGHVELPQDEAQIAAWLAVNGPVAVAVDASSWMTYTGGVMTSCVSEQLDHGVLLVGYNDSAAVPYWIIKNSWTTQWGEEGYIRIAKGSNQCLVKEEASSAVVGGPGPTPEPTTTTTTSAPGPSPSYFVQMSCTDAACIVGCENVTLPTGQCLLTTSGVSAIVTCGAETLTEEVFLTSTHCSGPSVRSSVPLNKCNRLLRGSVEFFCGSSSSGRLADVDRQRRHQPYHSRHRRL
#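 Purified cruzain at 1.5 nM, pre-incubated 15 min with compound at room temperature in 100 mM sodium acetate pH 5.5, 5 mM DTT, 0.00005% Triton X-100. Reaction started with 2 uM Z-FR-AMC; AMC fluorescence increase over 60 s gives rate.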
# Cruzain inh Det = cruzain (T. cruzi) inhibition with detergent; purified cruzain, Z-FR-AMC fluorescence, 0.01% Triton; Potency, µM, for inactives: max response, negative = inhibition, hits mostly inhibitors; hit rate 0.43% among 200,000;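 further: plate controls were neutral wells for no effect and buffer without enzyme for full effect; nearly all actives have a fitted effect of over 40% in size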
#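 Cysteine protease activity tested under reducing, mildly acidic conditions (100 mM sodium acetate pH 5.5, 5 mM DTT) plus 0.01% Triton X-100. Cruzain 1.5 nM; substrate Z-FR-AMC 2 uM; 15 min compound preincubation at room temperature.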
# Papain inh = papain (Carica papaya) inhibition counter-screen. hit rate 41% among 410. AID 2161. shares compounds with Cruzain inh Det. Potency, µM, without a hit: max response, negative = inhibition, usual class: inhibitors. purified papain, Z-FR-AMC fluorescence cleavage;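 further: 0% = no-compound wells and -100% = no-enzyme wells; nearly all actives have a fitted effect of over 35% in size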
# Target sequence (P00784 whole entry, looked up): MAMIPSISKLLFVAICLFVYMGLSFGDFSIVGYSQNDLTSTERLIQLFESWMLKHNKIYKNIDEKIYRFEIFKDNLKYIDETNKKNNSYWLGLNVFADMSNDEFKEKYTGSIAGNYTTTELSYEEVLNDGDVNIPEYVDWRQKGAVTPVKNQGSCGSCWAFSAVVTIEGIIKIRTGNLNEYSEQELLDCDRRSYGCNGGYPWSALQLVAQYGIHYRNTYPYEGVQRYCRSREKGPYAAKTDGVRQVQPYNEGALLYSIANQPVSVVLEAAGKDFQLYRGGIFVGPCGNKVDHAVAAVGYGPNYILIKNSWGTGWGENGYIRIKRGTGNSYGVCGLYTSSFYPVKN
# Active calls of the source: *; ? = inconclusive; · = not tested or not shown. Compounds with a hit are over-represented: about 2.6% of the library has one in this group of screens. The call rests on the fitted dose curve; in most records, active means well fitted curve in the direction sought with a large enough effect; inconclusive means small, poorly fitted or top-dose-only effect, or another doubt; inactive means no such curve, though single readings can be large; an effect the other way counts as inactive or inconclusive. Potency means the concentration at half of the fitted maximal effect.
SMILES,Cruzain inh noDet,Cruzain inh Det,others
Cc1ccc(C(=O)N/C(=C\c2cccc([N+](=O)[O-])c2)C(=O)OCN2C(=O)c3ccccc3C2=O)cc1,15.8µM*,0.891µM*,Papain inh=-4.1%
CCOC(=O)C(C(=O)OCC)N(C#N)c1nc(SC)nc(N(C)C)n1,3.16µM*,2.51µM*,Papain inh=15.8µM*
N#Cc1c(-c2ccccc2)cc(-c2ccco2)c(C#N)c1N,-22.1%,-3.1%,Papain inh=7.7%
COc1ccccc1Nc1nc(-c2ccccc2Cl)c2cc(Br)ccc2n1,18.3%,3.9%,
COC(=O)c1sccc1NC(=S)N1CCCCC1,-1.9%,-1.2%,
COC(=O)Cn1c(=NC(=O)c2ccc(Cl)s2)sc2cc(C)ccc21,20µM*,22.4µM*,Papain inh=14.1µM*
O=C(Nc1ccc2c(c1)CCC2)c1ccc(F)cc1,1.7%,-3.4%,
CCOC(=O)N1CCC(=C2c3ccc(Cl)cc3CCc3cccnc32)CC1,?,-5.4%,Papain inh=-8.7%
CN(C)c1ccc(-c2nn3c(-c4cc(-c5ccccc5)n[nH]4)nnc3s2)cc1,·,·,Papain inh=-25.5%
CCC(CO)NC(=O)[C@@H]1C=C2c3cccc4[nH]cc(c34)C[C@H]2N(C)C1 (stereo partly drawn),?,-7.6%,
Cc1cc(C)cc(NC(=O)COc2cccc3c(=O)n(C)ccc23)c1,18.3%,-8.0%,
CC(C)=NNc1nc(-c2ccccc2)cs1,-9.0%,-0.7%,
O=C(/C=C/c1ccc2c(c1)OCO2)Nc1ccc(-n2nncc2-c2ccccc2)cc1,·,·,Papain inh=14.1µM*
CCCCNC(=O)Cn1c(SCc2ccccc2C)nc2ccncc21,·,·,Papain inh=-2.6%
CC1=CC(C)(C)Nc2ccc(OC(=O)CN3C(=O)c4ccccc4C3=O)cc21,4.4%,-6.4%,
Cc1ccc(-c2nnc(Nc3cccc(Cl)c3)c3ccccc23)cc1S(=O)(=O)N1CCOCC1,3.0%,-2.8%,
Cc1nn(CC(=O)NCC(C)c2ccccc2)c(=O)c2cc3ccccc3n12 (stereo not drawn),-8.8%,0.2%,
NC(=S)N/N=C/c1ccc(-c2cc(Cl)ccc2Cl)o1,0.631µM*,0.708µM*,Papain inh=4.47µM*
CC(C)(Oc1ccc(Cl)cc1)C(=O)Nc1nnc2n1CCS2,-9.1%,0.5%,
O=C(CNC(=O)C1CCCCC1)OCC(=O)c1ccc(Br)cc1,·,·,Papain inh=-24.2%
c1cc(-c2ccncc2)ccn1,-4.8%,0.9%,
COc1cc(/C=C/c2nc(C#N)c(NC(C)c3ccccc3)o2)cc(OC)c1OC (stereo not drawn),?,6.7%,
O=C(NC(=S)Nc1cccc(Cl)c1N1CCCC1)c1ccc(-c2cccc([N+](=O)[O-])c2)o1,3.16µM*,-3.4%,Papain inh=7.5%
COc1ccc(/C=N/NC(=O)c2ccc(Br)cc2)cc1Cn1cc(Cl)cn1,?,-5.3%,Papain inh=-58.5%
CCc1nn2c(=O)cc(COC(=O)c3ccccc3NC(=O)c3cccs3)nc2s1,-13.1%,1.2%,
SMILES,Cruzain inh noDet,Cruzain inh Det,others
CCCn1nc([N+](=O)[O-])c(C(C#N)c2nc3ccccc3o2)c(Cl)c1=O (stereo not drawn),1.1%,-23.6%,
Cc1ccc2[nH]c3c(NCc4ccco4)ncnc3c2c1,-22.9%,-26.9%,
O=C(Nc1ncc(Cc2ccccc2Cl)s1)c1ccc([N+](=O)[O-])cc1,?,-1.6%,
CCOC(=O)c1sc(NC(=O)c2nc(SC)ncc2Cl)c(C(=O)OCC)c1C,1.5%,-1.7%,
COc1cc2c(cc1NC(=O)c1cccnc1)oc1ccccc12,?,-8.4%,
Clc1cccc(/C=N\Nc2nccs2)c1,15.8µM*,25.1µM*,
O=C(CN1C(=O)c2ccccc2C1=O)NCC(=O)OCC(=O)c1ccc(Br)cc1,-9.0%,0.2%,
O=c1oc2cc(OCc3c(F)cccc3Cl)ccc2cc1-c1ccccn1,22.7%,-0.4%,
CCCC1=NN2C(=N)/C(=C\c3cc(C)n(-c4cccc(C)c4)c3C)C(=O)N=C2S1,?,-10.2%,
O=C(CSc1nc2c(c(=O)[nH]1)CN(Cc1ccc3c(c1)OCO3)CC2)Nc1cccc(Cl)c1,-8.1%,-5.9%,
Clc1ccccc1-c1nn2c(-c3cc(-c4ccccc4)n[nH]3)nnc2s1,·,·,Papain inh=-7.6%
COCCNc1nc2c(S(=O)(=O)c3ccccc3)nnn2c2ccc(Cl)cc12,8.9%,0.0%,
O=C(Nc1ncc(Cc2cccc(Cl)c2)s1)c1ccc([N+](=O)[O-])cc1,?,-3.4%,
COc1cc2[nH]c(=O)n(CCCC(=O)N3CC=C(c4ccccc4)CC3)c(=O)c2cc1OC,?,-6.9%,
C=C(C)CN=C1SC(C(=O)Nc2sc3c(c2C(=O)OC)CCC3)C(N)=C1C(N)=O (stereo not drawn),-17.8%,-5.0%,
CCN(Cc1ccccc1)c1nc2c(S(=O)(=O)c3ccccc3)nnn2c2ccc(Cl)cc12,?,-3.1%,Papain inh=31.6µM*
Cc1cc(C)cc(N2C(=O)CSC23C(=O)N(CC(=O)NCCc2ccccc2)c2ccccc23)c1 (stereo not drawn),15.7%,0.5%,
CC(C)C[C@H](N)c1nnc(S(=O)(=O)Cc2ccc(F)cc2)o1,12.6µM*,12.6µM*,Papain inh=3.1%
O=C(CSc1ncnc2c1oc1ccccc12)Nc1cccc(Cl)c1,-10.6%,-3.0%,
COc1ccccc1C(=O)ON=C1c2ccccc2-c2ccccc21,?,-7.4%,
O=C(CCS(=O)(=O)c1cccs1)Nc1ccc(C(=O)Nc2ccccc2F)cc1,-16.4%,1.5%,
COc1cccc(OCc2cc(/C=N/NC(=O)c3ccn[nH]3)ccc2OC)c1,-20.4%,0.7%,
CC1=CC(C)(C)Nc2ccc(OC(=O)CN3C(=O)c4cccc5cccc(c45)C3=O)cc21,25.1µM*,-7.6%,
CN(C)c1ccc(NC(=O)Cn2c(SCc3ccc(F)cc3)nc3ccncc32)cc1,-3.9%,-6.3%,
NC(=O)CSc1nnc([C@@H](N)Cc2c[nH]c3ccccc23)o1,10µM*,8.91µM*,Papain inh=7.2%
SMILES,Cruzain inh noDet,Cruzain inh Det,others
CCn1c(O)c(/C=C2\C=Nc3ccccc32)sc1=Nc1ccccc1,0.7%,1.8%,
COc1ccccc1-c1nn2c(-c3cc(-c4ccccc4)n[nH]3)nnc2s1,·,·,Papain inh=35.5µM*
CCOc1ccc(C(=O)COC(=O)CNC(=O)C2CCCCC2)cc1,·,·,Papain inh=-27.5%
Cc1ccc(Cn2ccc(NC(=O)c3cc4nc5c(c(C(F)(F)F)n4n3)CCc3ccccc3-5)n2)cc1,-0.3%,2.9%,
C[C@H]1OC(=O)CC[C@@H]2[C@]1(C)CCC1[C@@]2(C)CC[C@@]2(C)C3CC(C)(C)CC[C@]3(CO)CC[C@]12C (stereo partly drawn),-11.6%,2.0%,
O=c1oc2c3c(ccc2c2ccccc12)OCN(Cc1ccccc1Cl)C3,-9.9%,-2.9%,
Cc1ccc(CNC(=O)c2ccc(-c3nc(CS(=O)(=O)c4ccc(C)cc4)c(C)o3)cc2)cc1,-13.6%,-1.2%,
Cc1ccc(CCNC(=O)c2cc3c(s2)-c2ccccc2OC3)cc1,12.6µM*,-2.4%,
COc1ccc(NC(=O)CN2C(=O)C3(SCC(=O)N3c3ccccc3)c3ccccc32)cc1Cl (stereo not drawn),20µM*,-5.1%,
Cc1ccc(-c2nnn(CC(=O)NCC3CC3)n2)o1,-0.8%,1.3%,
Cn1c(=O)c2cc(S(=O)(=O)Nc3ccc4c(c3)OCO4)ccc2n(C)c1=O,-8.1%,4.8%,
CCCOc1ccc(C(=O)Nc2nc(C)c(Cc3ccc4c(c3)OCO4)s2)cc1,-26.9%,-1.4%,
CCc1ccc(NC(=O)CSC2=Nc3ccccc3C3=NC(CCC(=O)NCc4cccs4)C(=O)N23)cc1 (stereo not drawn),-4.6%,2.0%,
CCC(C)(C)NS(=O)(=O)c1cc(-c2cc(C)no2)ccc1C,-9.4%,-1.9%,
O=C(CNC(=O)C1CCCCC1)OCC(=O)c1ccc2c(c1)CCC2,·,·,Papain inh=-24.9%

# Screening data as filed in PubChem.
